This is a sample that favours compounds with a hit; in the whole collection about 1.7% have one here.
UCHL1 block: blocks human UCHL1 ubiquitin-rhodamine cleavage | purified UCHL1, Ub-rhodamine cleavage fluorescence | inhibition, % at 20 µM | hit rate 0.2% among 47,000 | AID 1645859
USP10 block: human USP10 deubiquitinase inhibition; inhibition, % at 20 µM; purified USP10, Ub-rhodamine fluorescence, 60 min; Q14694; AID 1645856; hit rate 1.1% among 47,000
OTUD3 inh: blocks human OTUD3 ubiquitin-rhodamine cleavage; Q5T2D3; purified OTUD3, Ub-rhodamine fluorescence, 2 h; inhibition, % at 25 µM; hit rate 0.7% among 47,000; AID 1645858
USP7 block: blocks human USP7 ubiquitin-rhodamine cleavage; inhibition, % at 20 µM; Q93009; hit rate 0.3% among 47,000; AID 1645854; purified USP7, Ub-rhodamine cleavage fluorescence
Target sequence (Q93009 whole entry, looked up): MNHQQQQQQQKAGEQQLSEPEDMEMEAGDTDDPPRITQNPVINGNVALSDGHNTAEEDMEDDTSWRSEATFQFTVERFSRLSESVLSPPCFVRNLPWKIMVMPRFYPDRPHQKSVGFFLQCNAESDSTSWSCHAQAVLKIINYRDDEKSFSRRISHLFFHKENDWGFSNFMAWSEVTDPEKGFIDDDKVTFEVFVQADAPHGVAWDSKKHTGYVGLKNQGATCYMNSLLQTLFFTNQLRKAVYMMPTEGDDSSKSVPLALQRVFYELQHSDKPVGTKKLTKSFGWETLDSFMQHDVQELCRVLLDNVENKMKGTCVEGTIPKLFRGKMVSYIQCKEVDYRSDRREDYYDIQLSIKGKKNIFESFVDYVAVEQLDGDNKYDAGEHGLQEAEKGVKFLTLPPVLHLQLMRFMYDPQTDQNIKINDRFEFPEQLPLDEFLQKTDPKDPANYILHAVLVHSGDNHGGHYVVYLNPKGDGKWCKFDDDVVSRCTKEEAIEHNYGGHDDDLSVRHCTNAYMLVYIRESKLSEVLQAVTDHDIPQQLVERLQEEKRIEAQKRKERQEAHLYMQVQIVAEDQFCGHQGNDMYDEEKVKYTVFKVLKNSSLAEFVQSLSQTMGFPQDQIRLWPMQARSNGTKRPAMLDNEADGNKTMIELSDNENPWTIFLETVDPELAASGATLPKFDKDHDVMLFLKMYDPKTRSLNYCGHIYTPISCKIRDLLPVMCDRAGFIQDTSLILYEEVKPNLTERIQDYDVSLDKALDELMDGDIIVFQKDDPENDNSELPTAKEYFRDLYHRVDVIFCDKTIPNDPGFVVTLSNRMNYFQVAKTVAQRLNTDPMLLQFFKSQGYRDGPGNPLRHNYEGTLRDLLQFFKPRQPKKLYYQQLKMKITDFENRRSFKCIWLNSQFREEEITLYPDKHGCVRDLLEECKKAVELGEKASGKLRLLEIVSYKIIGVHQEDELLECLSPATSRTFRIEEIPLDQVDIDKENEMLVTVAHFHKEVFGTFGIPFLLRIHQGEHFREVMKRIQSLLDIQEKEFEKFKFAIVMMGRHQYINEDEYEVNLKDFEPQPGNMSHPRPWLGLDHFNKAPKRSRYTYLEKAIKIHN
* = called active by the depositor. Rule as the data show it: active = inhibition above about 30%; inactive = the rest.

SMILES | UCHL1 block | USP10 block | OTUD3 inh | USP7 block
CCOc1ccc2[nH]c3c(N4CC(C)CC(C)C4)ncnc3c2c1 (centres undefined) | 7 | 6 | -15 | 4
Cc1cccc(C)c1NC(=O)CN1C(=O)C2CCCC2=Nc2ccccc21 (centres undefined) | 2 | 21 | 6 | 4
O=C(O)c1cc(-c2ccccc2)n[nH]1 | -1 | -1 | -9 | 1
O=C(Nc1ccc(F)cc1)Nc1ccc(NC(=O)c2ccccc2O)cc1 | 4 | 25 | 0 | 14
COc1cc2c(c(OCC(=O)Nc3ccc4c(c3)OCCO4)c1)C(=O)O[C@@H](C)CCCC(=O)CCCCC2 | 1 | 32* | 27 | 3
Cc1cnc(CN2CCCC(c3ccc4cn[nH]c4n3)C2)cn1 (centres undefined) | 0 | 0 | 47* | 2
Cn1cccc1C(=O)N1CCOC2(CCCN(c3ncc(F)cn3)C2)C1 (centres undefined) | 0 | 4 | 6 | 0
O=C(COC(=O)C(Cc1c[nH]c2ccccc12)NC(=O)c1ccccc1Cl)c1ccc([N+](=O)[O-])cc1 (centres undefined) | 5 | 28 | 0 | 4
COc1ccc2[nH]cc(C(=O)c3ccc(F)cc3)c(=O)c2c1 | -2 | 1 | -1 | 4
O=C(CCn1c(=O)c2sccc2n(CC(=O)OCc2ccccc2)c1=O)NCc1ccc2c(c1)OCO2 | 5 | 36* | 35* | 16
O=c1[nH]c(=O)n(Cc2ccco2)c2c1CN(Cc1ccccc1)CN2 | -1 | -2 | 2 | 0
COCCCN1CC(=O)N2C(c3cccc4ccccc34)c3[nH]c4ccccc4c3C[C@@H]2C1=O (some centres undefined) | -29 | -1 | -86 | -29
O=C(c1ccc2cc[nH]c2c1)N1CCC(Nc2cccnc2)C1 (centres undefined) | 21 | 10 | 55* | -29
O=C(Nc1ccc(S(=O)(=O)Nc2cc(Cl)cc(Cl)c2)cc1)c1c(F)cccc1Cl | 4 | 34* | 9 | 12
c1ccc(-c2cc(-c3csc(-c4ccc5c(c4)OCCO5)n3)on2)cc1 | 2 | 2 | 40* | 10
CCc1ccccc1NC(=O)CN1C(=O)C2CCCC2=Nc2ccccc21 (centres undefined) | 0 | 34* | 6 | 11
O=C(c1ccc(F)cc1)[C@@H]1[C@H](C(=O)OC(c2ccccc2)c2ccccc2)N2c3ccccc3C=CC2[C@@]12C(=O)Nc1ccccc12 (some centres undefined) | -29 | -9 | -123 | -34
COc1ccc(NS(=O)(=O)c2cccc(NC(=O)CCC(=O)c3ccc(Cl)cc3)c2)cc1 | 6 | 15 | -4 | -1
COc1ccccc1NS(=O)(=O)c1cc(NC(=O)CC(=O)c2ccc([N+](=O)[O-])cc2)ccc1C | 9 | 33* | 3 | 14
O=C1Nc2ccc(S(=O)(=O)NCC(O)c3ccc([N+](=O)[O-])cc3)c3cccc1c23 (centres undefined) | -1 | 6 | -9 | -8
O=C(Nc1cccc(Cl)c1)N1CCC(c2cc(-c3ccco3)n[nH]2)CC1 | -12 | -5 | 33* | -7
COc1ccc(CCN2COc3c(cc(Cl)c4cccnc34)C2)cc1OC | 31* | 19 | 10 | -27
Cc1nn(C)cc1C(C(=O)NC1CCCCC1)N(C(=O)CN1C(=O)c2ccccc2S1(=O)=O)c1ccc2c(c1)OCO2 (centres undefined) | 12 | 40* | 4 | 19
Cc1csc2ncc(C(=O)N3CCN(c4ccccc4)CC3)c(=O)n12 | -4 | -4 | -27 | -2
COc1ccc(-c2cc3nc([C@H](C)NC(=O)Cc4cccc(F)c4)nn3cn2)cc1 | 38* | 29 | 17 | 52*
SMILES | UCHL1 block | USP10 block | OTUD3 inh | USP7 block
CC(C)n1nccc1C(=O)N1CCC(C2Nc3ccccc3S(=O)(=O)N2)CC1 (centres undefined) | 0 | 1 | 0 | 0
COc1ccccc1C(=O)N1CCC2(CC1)NC(=O)N(CCOc1ccccc1)C2=O | -1 | 2 | -6 | -2
COc1ccc(C2C(C(N)=O)=C(C)Nc3nc(SCc4ccccc4)nn32)cc1 (centres undefined) | 1 | 2 | 0 | 6
c1csc(-c2nc(Nc3ccc4c(c3)CCC4)c3ccccc3n2)c1 | -1 | -2 | -23 | 6
CCOc1ccc(NC(=O)CS(=O)(=O)c2[nH]c(-c3cccc(OC)c3)nc2-c2ccccc2)cc1 | 6 | 7 | 17 | 5
COc1cccc2cc(C(=O)Nc3nc(-c4ccncc4)cs3)oc12 | 11 | 48* | 32* | 49*
COc1ccccc1CNC(=O)CCCCn1c(=O)c2ccccc2n(CC(=O)NCCC2=CCCCC2)c1=O | -2 | 15 | 6 | 0
COc1ccc(Cl)cc1NC(=O)Cn1c(=O)n(CCCCC(=O)NCCc2ccccc2)c(=O)c2ccccc21 | 0 | 43* | 14 | 2
O=C(O)c1ccccc1C(=O)Nc1ccc(SC(C(=O)Nc2cccc(Cl)c2)c2ccccc2)cc1 (centres undefined) | 5 | 52* | 28 | 1
O=C(Nc1cc(S(=O)(=O)N2CCCCC2)ccc1N1CCCCC1)C1COc2ccccc2O1 (centres undefined) | -3 | -12 | -11 | -2
Cc1cccc(NC(=O)CNC(=O)c2ccc(-c3noc(C4CCCC4)n3)cc2)c1C | 3 | 59* | 1 | 18
CCOc1ccc(-n2c(=O)c3sccc3n(CC(=O)Nc3cccc(C)c3)c2=O)cc1 | 0 | 41* | 2 | 5
O=C(C1CCN(Cc2ccncc2)CC1)N1CCN(Cc2ccccc2)CC1 | -2 | -6 | 12 | 2
N=C1/C(=C/c2cn(Cc3ccc(F)cc3)c3ccccc23)C(=O)N=C2SC(Cc3ccccc3)=NN12 | -5 | 34* | -14 | 11
COc1cc(O)c2c(c1)C1=CC(=O)C(O)=C[C@]1(C)OC2=O | 9 | 29 | 41* | 1
COc1cc2c(=O)n(CCC(=O)NC3CCCC3)c(=O)n(CC(=O)Nc3cccc(Cl)c3)c2cc1OC | 7 | 31* | 24 | -7
O=C(Cn1c(=O)n(CC2CCC(C(=O)NC3CCCC3)CC2)c(=O)c2ccccc21)NCc1ccco1 (centres undefined) | 10 | 27 | 58* | 8
Cc1csc(NC(=O)c2c[nH]c3ccc(F)cc3c2=O)n1 | 25 | 46* | -70 | 15
CN1C(=O)COc2cc(-c3noc(C(=O)NCc4ccc(F)cc4)n3)ccc21 | 4 | 55* | 29 | 9
O=C(COC(=O)c1cc2c(s1)CCC2)c1ccc2[nH]c(=O)[nH]c2c1 | 7 | 4 | 36* | -22
COc1ccc(NS(=O)(=O)c2cccc(NC(=O)CC(=O)c3ccc([N+](=O)[O-])cc3)c2)cc1 | 4 | 46* | 0 | 15
Cc1oc2ccc(NS(=O)(=O)c3ccc(F)cc3)cc2c1C(=O)OCc1ccccc1 | 7 | 20 | 7 | 13
CC(=O)N1C[C@H]2C3(CCN(C(=O)c4cc(C)on4)CC3)CC[C@@]2(C(=O)NCC(C)C)C1 | -1 | -1 | -1 | 0
CCC(C(=O)C(C)C(O)C(C)CCc1ccc(C)c(O)c1C(=O)O)C1OC(CC)(C2CCC(O)(CC)C(C)O2)CC1C (centres undefined) | 5 | 61* | 32* | 28
Cc1cccc(NC(=O)CSc2nnc(NC(=O)c3ccc4ccccc4c3)s2)c1 | -1 | 44* | 10 | 13
COc1cccc(NC(=O)C(C)OC(=O)c2ccc(NS(=O)(=O)c3ccc(F)c(F)c3)cc2)c1 (centres undefined) | 1 | 12 | -4 | 6
O=C1CC(O)C(C2=CC(=O)c3c(O)cccc3C2=O)O1 (centres undefined) | 28 | -13 | 71* | -143
